The list is not random: actives were taken first. Their share in the collection is about 3%.
TWEAK-Fn14 inh: blocks TWEAK-Fn14 interaction in a reporter cell assay. 360,000 compounds, 2% hits. TWEAK-stimulated Fn14 reporter cells, luciferase luminescence, 8 h. inhibition, % at 10 µM. AID 1159606; in the data active = inhibition above about 50%
EBV LMP1 NFkB: inhibitors of Epstein-Barr LMP1-induced NF-kappaB reporter | 350,000 compounds, 0.69% hits | LMP1-induced NF-kappaB luciferase reporter cells, luminescence | inhibition, % at 12.5 µM; in the data active = inhibition above about 41%;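 also: 0% = neutral control wells and 100% = reference inhibitor control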
TRPM1 prom inh: MITF TRPM1 promoter inhibition in SK-MEL-5 cells; 330,000 compounds, 0.83% hits; inhibition, % at 12.5 µM; SK-MEL-5 TRPM1 promoter luciferase, 24 h;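 active = mean inhibition across replicates of 60% or more, whatever share of single replicates reaches that level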
TROY NFkB inh: blocks TROY-dependent signaling in reporter cells; Q293 LMP1-TROYcd NF-kB luciferase reporter, 4 h; inhibition, % at 10 µM; 360,000 compounds, 0.98% hits;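 active = compounds whose plate-normalised and pattern-corrected inhibition of the luciferase reporter signal at the single screening dose is 50% or more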
LGR2 inh: Drosophila LGR2 receptor signaling inhibition. HEK293 LGR2, CRE-luciferase, bursicon-stimulated, 4 h. inhibition, % at 9.99 µM. 380,000 compounds, 0.35% hits;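 active = drop in luminescence signal, shown as inhibition above about 50% in the replicate tests, limit read from the data, passing the limit was not always enough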;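 also: agonist challenge used bursicon conditioned medium at about half maximal strength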
MITF TRPM1 HTS: MITF TRPM1 promoter activation in melanoma cells; SK-MEL-5 TRPM1-promoter luciferase, 24 h; % of positive control, neutral wells = 0; activation, % at 12.5 µM; 300,000 compounds, 0.75% hits;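 active = mean activation of at least 80% with every replicate also reaching 80%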;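 also: 0% = neutral control wells and 100% = parthenolide positive control wells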
An asterisk follows results filed as active; x = no result given; ! = not active in a repeat.

SMILES | TWEAK-Fn14 inh | EBV LMP1 NFkB | TRPM1 prom inh | TROY NFkB inh | LGR2 inh | MITF TRPM1 HTS
C[C@H](CO)N1C[C@H](C)[C@@H](CN(C)Cc2ccc(C(=O)Nc3ccccc3N)cc2)Oc2c(NC(=O)Nc3ccc4c(c3)OCO4)cccc2C1=O | x | x | x | x | -11 | x
CN(C)CCCNC(=O)C[C@H]1C[C@H](C(=O)N2CCCCC2)[C@@]2(C)c3[nH]c4cc(-c5ccco5)ccc4c3CCN2C1=O | -18 | -4 | -19 | -19 | -7 | 24
CC(C)CCNc1nc(-c2ccco2)c2c(c1C#N)CCCC2 | 10 | -7 | 8 | 9 | 2 | -7
O=C(c1cccnc1)N1C[C@H]2[C@@H](c3ccccc31)[C@@H](CO)N2C(=O)Nc1cccc(F)c1 | x | x | x | x | 1 | x
O=C(O)c1ccccc1Nc1cc(Cl)c2nonc2c1[N+](=O)[O-] | -7 | 1 | 10 | 21 | -20 | -9
CC(=O)N1CC[C@@H]2[C@@H](CO)N(C)c3ccc(-c4ccccc4)cc3[C@@H]21 | x | x | x | x | -10 | x
C/C(=N\Nc1nc2ccccc2s1)c1ccc(Br)s1 | 51* | -13 | 8 | 31 | -13 | -4
C/C=C/c1ccc([C@@H]2[C@H](CO)N(C(=O)CC)[C@H]2CNC(=O)CC2CC2)cc1 | x | x | x | x | 4 | x
O=[N+]([O-])c1ccc(NC(c2ccccc2)c2ccc3cccnc3c2O)cc1 (stereo unspecified) | 4 | 57* | 74* | 0 | 27 | -74
CCCCCCCn1ccc(=N)cc1 | 38 | 93* | 37 | 46 | x | -38
COc1cc(-c2cc3nc(NCc4cccc(Cl)c4)ccn3n2)cc(OC)c1OC | 65* | x | x | 42 | x | x
CCS(=O)(=O)N1CCC2(CC1)CN(C(=O)CN1CCOCC1)[C@@H](CO)c1c2c2ccc(OC)cc2n1C | x | x | x | x | -18 | x
c1ccc(-c2nccc(-c3ccco3)n2)nc1 | -5 | 1 | -29 | -25 | -4 | 32
COc1ccc2c3c(n(C)c2c1)[C@@H](CO)N(C)CC31CN(S(=O)(=O)c2cccc(F)c2)C1 | x | x | x | x | 8 | x
Cc1ccc(-c2csc3ncnc(SCC(=O)O)c23)cc1 | 9 | 1 | 4 | 7 | 10 | 1
COc1ccc(-c2nc(C(=O)NCC3CCCO3)cc3c2[nH]c2ccccc23)cc1 (stereo unspecified) | 10 | -10 | x | -2 | 25 | x
CN1C/C(=C/c2ccsc2)C(=O)/C(=C/c2ccsc2)C1 | 25 | -5 | 87* | -5 | 8 | -85
CCNC(=S)Nc1ccc2cn[nH]c2c1 | 5 | -4 | 17 | 15 | -3 | -14
CCCn1c(=N)n(CC(=O)c2ccc([N+](=O)[O-])cc2)c2ccccc21 | -22 | 4 | 27 | 10 | 23 | -25
Cc1ccc(NC(=S)NC(=O)C2CCC2)cc1C | -24 | -31 | -109 | -89 | -75 | 113*
Cc1ccc(-c2nc3cccnc3o2)cc1NC(=O)COc1ccc(C(C)(C)C)cc1 | 59* | 81* | -3 | 55* | x | 4
Cc1nc2sc(-c3ccccc3)cc2c(=O)[nH]1 | 57* | 36 | 21 | 32 | 11 | -26
c1ccc(OCCn2cnc3ccccc32)cc1 | -28 | 0 | -7 | -25 | -26 | 14
ClCCn1cnc2c(SCc3ccccc3)ncnc21 | -66 | 14 | -128 | -41 | -55 | 138*
COc1ccccc1CNC(=O)c1oc2ccccc2c1C | -4 | 0 | -11 | 51* | -15 | 10
SMILES | TWEAK-Fn14 inh | EBV LMP1 NFkB | TRPM1 prom inh | TROY NFkB inh | LGR2 inh | MITF TRPM1 HTS
Cc1ccc(S(=O)(=O)Nc2ccc3c(c2)C(=O)N([C@@H](C)CO)C[C@@H](C)[C@H](CN(C)C(=O)c2ccccc2)OCCCC[C@H](C)O3)cc1 | x | x | x | x | 10 | x
CC(C)NC(=O)c1ccc2c3n(nc2c1)-c1ccccc1CO3 | 58* | 24 | 13 | 8 | 37 | -13
CC(C)(C)c1ccc(/C=C(\c2nc3ccccc3[nH]2)S(=O)(=O)c2ccccc2)cc1 | 95* | 3 | 91* | 46 | x | -90
COc1ccccc1C(=O)Nc1nnc(SCC(=O)NC2CCCC2)s1 | 32 | 16 | -90 | -2 | x | 91*
CC1(C)CC(=O)C(N=Nc2ccc(-c3ccccc3)cc2)=C(O)C1 | -16 | -21 | -93 | -63 | -55 | 96*
COc1ccc(OCCSc2nc(N)cc(N)n2)cc1 | -18 | -19 | -95 | -47 | x | 95*
CO[C@H]1CN(C)C(=O)c2cc(NC(=O)C3CCOCC3)ccc2OC[C@H](C)N(C(=O)c2ccccc2)C[C@H]1C | x | x | x | x | -12 | x
COc1ccc(C(=O)O/N=C(\N)Cc2ccc(Cl)cc2)cc1OC | 72* | -9 | 3 | 13 | x | -3
CCOC(=O)C(C)(C)N(Cc1ccc(C)cc1)S(=O)(=O)c1ccc(Cl)c([N+](=O)[O-])c1 | 60* | 1 | 91* | 30 | x | -90
O=C(C[C@@H]1CC[C@H]2[C@@H](COC[C@H](O)CN2CC2CCOCC2)O1)NCC1CC1 | x | x | x | x | -20 | x
CO[C@@H]1CN(C)C(=O)c2cc(NC(=O)c3cc(C)on3)ccc2OC[C@H](C)N(CC2CC2)C[C@@H]1C | x | x | x | x | 13 | x
COc1ccc(S(=O)(=O)Nc2ccc3c(c2)CC(=O)N([C@@H](C)CO)C[C@@H](C)[C@@H](CN(C)C(=O)Nc2ccc(F)cc2)O3)cc1 | x | x | x | x | 2 | x
CCC1(OC(=O)CN(C)C)C(=O)OCc2c1cc1n(c2=O)Cc2cc3c(N)cccc3nc2-1 (stereo unspecified) | -31 | 76* | 67* | -9 | x | -68
CN(C)c1ncc(S(=O)(=O)c2ccc(Cl)cc2)c(-c2ccccc2)n1 | 4 | -4 | -2 | 1 | x | x
C=C(CN(C)C)C(=O)c1ccc(OC2OC(COC(C)=O)C(OC(C)=O)C(OC(C)=O)C2OC(C)=O)cc1 (stereo unspecified) | 15 | -6 | 115* | 16 | -11 | x
COc1ccc(N(C(=O)CCl)C(C(=O)NCCc2ccccc2)c2cccs2)cc1 (stereo unspecified) | 60* | -3 | 88* | -17 | 15 | -87

Assay outcomes: PubChem BioAssay, several laboratories
